The list is not random: actives were taken first. Their share in the collection is about 2.3%.
M1 PAM parental – M1 PAM counterscreen hit in parental CHO-K1 cells | ATP EC20, Fluo-8 calcium fluorescence; 0% at ATP EC20, 100% at ATP max | 360,000 tested, 0.02% active | activation, % at 3 µM | AID 602247;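 active = activation above the run cutoff, the mean activation of all test compounds plus 3 SD, cut at about 40% in these data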;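 also: peak over basal fluorescence ratio in a 140 s read after ATP addition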
CHO-K1 Ca ag – M1 agonist counterscreen hit in parental CHO-K1 cells | Fluo-8 calcium fluorescence; scaled to maximal ATP response, vehicle zero | activation, % at 3 µM | 360,000 tested, 0.48% active; in the data active = activation above about 15%;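 also: untransfected CHO-K1 host cells lacking M1 receptor as counterscreen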
CHO-K1 Ca antag – counter-screen for M1 antagonists: effect in parental CHO-K1 cells; ATP-induced calcium, Fluo-8 fluorescence; 360,000 tested, 0.6% active; inhibition, % at 3 µM;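 active = inhibition above a per-plate cutoff, the plate's mean sample inhibition plus 3 SD, cut at about 24% in these data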;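 also: 0% = DMSO plus EC80 ATP and 100% = DMSO alone without ATP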
CHRM1 PAM – human CHRM1 positive allosteric modulation; P11229; CHO-K1 hM1, Fluo-8 calcium fluorescence, ACh EC20; 0% = ACh EC20, 100% = maximal ACh; activation, % at 3 µM; 360,000 tested, 0.088% active; in the data active = activation above about 19%, passing the limit was not always enough
Target sequence (P11229 whole entry, looked up): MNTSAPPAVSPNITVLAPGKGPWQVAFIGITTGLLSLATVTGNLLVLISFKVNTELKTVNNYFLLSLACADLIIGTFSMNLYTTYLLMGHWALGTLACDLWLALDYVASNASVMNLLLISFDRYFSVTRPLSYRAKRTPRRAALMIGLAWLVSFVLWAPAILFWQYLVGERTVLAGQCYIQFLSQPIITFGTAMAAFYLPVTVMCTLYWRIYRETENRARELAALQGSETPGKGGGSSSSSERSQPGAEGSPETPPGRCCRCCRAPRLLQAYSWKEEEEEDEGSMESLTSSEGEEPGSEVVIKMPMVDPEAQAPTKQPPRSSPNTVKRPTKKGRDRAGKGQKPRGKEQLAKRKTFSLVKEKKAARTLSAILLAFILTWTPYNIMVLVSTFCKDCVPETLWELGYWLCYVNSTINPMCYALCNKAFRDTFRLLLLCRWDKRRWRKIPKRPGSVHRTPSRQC
M1 ag – human M1 muscarinic receptor agonism; activation, % at 3 µM; P11229; 360,000 tested, 0.33% active; CHO-K1 hM1, Fluo-8 calcium fluorescence, agonist mode; 0% DMSO, 100% acetylcholine EC100;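 active = activation above the run's mean compound activation plus 3 SD, cut at about 16% in these data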;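 also: peak over basal fluorescence ratio within a 140 s kinetic read after compound addition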
CHRM1 antagonist – human CHRM1 antagonism; inhibition, % at 3 µM; CHO-K1 hM1, Fluo-8 calcium fluorescence, ACh EC80 antagonist; 360,000 tested, 1.3% active; P11229;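 active = percent inhibition above its own plate's cutoff, namely the mean of that plate's compound wells plus 3 SD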;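 also: peak over basal fluorescence ratio during 140 s after agonist addition; 0% = ACh EC80 plus DMSO and 100% = DMSO alone without agonist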
* marks the source's active call; other numbers are inactive results; . = no result shown.

SMILES | M1 PAM parental | CHO-K1 Ca ag | CHO-K1 Ca antag | CHRM1 PAM | M1 ag | CHRM1 antagonist
COc1cc(NC(=O)c2cc3ccccc3cc2O)c(OC)cc1Cl | 2 | 13 | 16 | -12 | -2 | 23
O=C(Nc1nnc(-c2ccccc2Cl)o1)c1nc2ccccc2s1 | 0 | 48* | 0 | -6 | 74* | 1
Cc1nc2ccccc2n1Cc1ccccc1Br | -9 | 23* | 15 | -11 | 2 | 10
O=C(O)c1ccc(N(c2ccccc2)c2ccccc2)cc1 | 23 | 1 | -7 | 6 | -5 | -13
CC(=O)c1ccc(NC(=S)NCc2ccc(Cl)cc2Cl)cc1 | -12 | 16* | 16 | -8 | 5 | 20
COc1cccc(-c2cnc(C(O)c3ccc(Cl)cc3C)[nH]2)c1 (stereo unspecified) | 10 | 1 | -3 | 12 | 4 | -14
Cc1ccnc(N/C=C(\C#N)c2nc(-c3cccc(Br)c3)cs2)c1 | -14 | 85* | 39* | -23 | 161* | 43*
CC(C)(C)OC(=O)N1C(=O)[C@](OC(=O)c2ccccc2)(c2ccc(F)cc2)c2ccccc21 | 17 | 1 | -43 | . | . | .
CCCCN(c1ccccc1)S(=O)(=O)c1cccc(C(=O)Nc2c(C)n(C)n(-c3ccccc3)c2=O)c1 | 8 | -1 | -7 | 24 | -9 | -18
Cc1cccc(OCC(=O)Nc2ccc3c(c2)nc(CCN2CCN(c4ccccn4)CC2)n3C)c1 | -16 | 12 | 13 | -22 | 3 | 88*
CC(C)(C#CCN1CCCCC1)OCCOC(c1ccccc1)c1ccccc1 | 8 | 0 | -10 | -26 | -9 | 99*
CSc1ccc2c(c1)C(N1CCN(C)CC1)Cc1ccc(F)cc1S2 (stereo unspecified) | 9 | 1 | 1 | -27 | -7 | 69*
O=C(CCCOC(=O)c1cccnc1Cl)c1ccc(Br)cc1 | 22 | 5 | -22 | 4 | -4 | 3
CCc1cccc(OCC(=O)Nc2ccc(C)c(S(=O)(=O)N3CCCCCC3)c2)c1 | -12 | 2 | 9 | -11 | 0 | 46*
CC(=O)NC(c1ccccc1)c1nc(-c2cccc(CO)c2)cs1 (stereo unspecified) | 2 | 0 | 3 | -2 | -2 | 2
CC(CC(c1ccccc1)N1CCc2ccccc2C1)=NO (stereo unspecified) | 13 | 1 | -6 | 6 | -7 | -16
COc1ccc(CNC(=O)c2ccc(-n3ccnc3)c3ccoc23)cc1OC | -4 | 1 | -6 | 4 | 0 | -10
CCCCCCC[C@@H](C/C=C/CCC(=O)N(C)C/C(=C/Cl)C/C(=C\C(=O)N1CC(OC)=CC1=O)OC)OC | 1 | 2 | -4 | -11 | -4 | 33*
CCC1c2ccc(C)n2CCN1C(=O)Nc1ccc(F)cc1 (stereo unspecified) | -7 | 7 | 26* | -3 | -3 | 6
COc1cc(/C=C2\SC(=S)N(NS(=O)(=O)c3ccccc3)C2=O)ccc1O | -7 | 16* | -1 | -2 | 9 | 1
C/C(=N\NC(=O)C(c1ccccc1)c1ccccc1)c1ccc(O)cc1 | 20 | 1 | -13 | 31* | 2 | -39
CCOC(=O)c1sc(NC(=O)Nc2ccc(Cl)cc2)cc1C | -5 | 13 | 46* | -23 | 8 | 52*
COc1ccc(Cc2c(-c3ccccc3)nc3c4ccccc4ccn23)c(C)c1 | 0 | 0 | -21 | 2 | -2 | -28
COc1ccc(CCNCCC(c2ccccc2)c2ccccc2)cc1OC | 4 | 2 | 10 | -24 | -3 | 30
COc1cccc2sc(Nc3nnc(-c4ccccc4Cl)o3)nc12 | -9 | 0 | 29* | 1 | 1 | -4
CCOC(=O)c1ccc(CNCc2ccccc2)cc1 | 7 | 0 | 4 | -24 | -12 | 52*
CC(NC(=O)c1ccncc1)C(c1cccs1)N1CCOCC1 (stereo unspecified) | 21 | 1 | -18 | 10 | 5 | -11
O=C(O)c1ccc(S(=O)(=O)NC2CCCc3ccccc32)cc1 (stereo unspecified) | 9 | 0 | -10 | 4 | 0 | -6
C[C@H](O)[C@@H]1CN2CCc3c([nH]c4ccccc34)[C@@H]2C[C@@H]1N(C)Cc1cc(Cl)cc(Cl)c1 | -8 | 0 | -8 | -5 | 33* | -3
CC/C(CC(C)(C)c1ccccc1)=N\O | 22 | 0 | -15 | 7 | -3 | -4

Assay outcomes: PubChem BioAssay, The Scripps Research Institute Molecular Screening Center
